Assay results from PubChem BioAssay AID1159580 (chemical genetic matrix, 2015).
The whole screen tested about 5,500 compounds, of which about 2,000 (36%) were called active. Not shown: some 18% with an inconclusive outcome. No stated cut-off is given here; in the data, active means normalized growth mostly below about 0.91 (no sharp cut-off); inconclusive means no clear call, values can overlap the other calls; inactive means mostly above about 0.92. The list shows a part of the results.

Test: chemical genetic growth profiling, strain panel (AID 1159580);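 further: tested at 20 µM; growth read once vehicle control cultures reached saturation at 30 °C; 1 = growth at the plate median or of vehicle wells; lower values mean less growth of the strain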
Settings: S. cerevisiae deletion strains, growth OD

Measured: normalized growth

NC(N)=NC(N)=NCCc1ccccc1
inactive: locus YHR030C, strain SLT2, active compounds read low 0.956 | locus YHR079C, strain IRE1, active compounds read low 0.96 | locus YJL095W, strain BCK1, active compounds read low 0.961 | locus YJR066W, strain TOR1, active compounds read low 0.953 | locus YLR113W, strain HOG1, active compounds read low 0.965 | locus YNL183C, strain NPR1, active compounds read low 0.916 | locus YOR231W, strain MKK1, active compounds read low 0.975 | locus YPL256C, strain CLN2, active compounds read low 0.934
